Compound activity from PubChem.
In the library only some 1.2% were active in any assay of this set; here they are far more common.
Yeast superoxide: yeast age-related superoxide inhibition as caloric restriction mimetic; 330,000 compounds, 0.18% hits; superoxide response (% of plate mean), % at 10 µM; S. cerevisiae aged cells, superoxide DHE fluorescence; active compounds read low;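 active means superoxide response under a set limit, about three screen SD below normal, cut at about 65% in these data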;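 further: yeast aged for seven days with compound at 30 °C before DHE staining; 100% = average MFI of all compound-treated wells on the plate with controls excluded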
HIF activator: HIF pathway transcriptional activation; AID 1910; activation, % at 7.5 µM (by protocol); 300,000 compounds, 0.32% hits; U2OS HRE-luciferase reporter, luminescence; normalized: DMSO 0%, desferrioxamine 100%;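 active means mean activation of at least 10% of the iron chelator positive control signal, with at least half of replicates also reaching 10%; inconclusive means mean and replicate majority disagree about reaching 10%; inactive means mean and most replicates under 10%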
LANA-H2A inh: blocks KSHV LANA binding to histone H2A/H2B; inhibition, % (test concentration not listed); 320,000 compounds, 0.6% hits; cell-free LANA-H2A/H2B peptide, fluorescence polarization; AID 2629; in the data active means inhibition mostly above about 10%, no sharp cut-off; inactive means mostly below about 6.7%
Target sequence (Q9QR71 whole entry, looked up): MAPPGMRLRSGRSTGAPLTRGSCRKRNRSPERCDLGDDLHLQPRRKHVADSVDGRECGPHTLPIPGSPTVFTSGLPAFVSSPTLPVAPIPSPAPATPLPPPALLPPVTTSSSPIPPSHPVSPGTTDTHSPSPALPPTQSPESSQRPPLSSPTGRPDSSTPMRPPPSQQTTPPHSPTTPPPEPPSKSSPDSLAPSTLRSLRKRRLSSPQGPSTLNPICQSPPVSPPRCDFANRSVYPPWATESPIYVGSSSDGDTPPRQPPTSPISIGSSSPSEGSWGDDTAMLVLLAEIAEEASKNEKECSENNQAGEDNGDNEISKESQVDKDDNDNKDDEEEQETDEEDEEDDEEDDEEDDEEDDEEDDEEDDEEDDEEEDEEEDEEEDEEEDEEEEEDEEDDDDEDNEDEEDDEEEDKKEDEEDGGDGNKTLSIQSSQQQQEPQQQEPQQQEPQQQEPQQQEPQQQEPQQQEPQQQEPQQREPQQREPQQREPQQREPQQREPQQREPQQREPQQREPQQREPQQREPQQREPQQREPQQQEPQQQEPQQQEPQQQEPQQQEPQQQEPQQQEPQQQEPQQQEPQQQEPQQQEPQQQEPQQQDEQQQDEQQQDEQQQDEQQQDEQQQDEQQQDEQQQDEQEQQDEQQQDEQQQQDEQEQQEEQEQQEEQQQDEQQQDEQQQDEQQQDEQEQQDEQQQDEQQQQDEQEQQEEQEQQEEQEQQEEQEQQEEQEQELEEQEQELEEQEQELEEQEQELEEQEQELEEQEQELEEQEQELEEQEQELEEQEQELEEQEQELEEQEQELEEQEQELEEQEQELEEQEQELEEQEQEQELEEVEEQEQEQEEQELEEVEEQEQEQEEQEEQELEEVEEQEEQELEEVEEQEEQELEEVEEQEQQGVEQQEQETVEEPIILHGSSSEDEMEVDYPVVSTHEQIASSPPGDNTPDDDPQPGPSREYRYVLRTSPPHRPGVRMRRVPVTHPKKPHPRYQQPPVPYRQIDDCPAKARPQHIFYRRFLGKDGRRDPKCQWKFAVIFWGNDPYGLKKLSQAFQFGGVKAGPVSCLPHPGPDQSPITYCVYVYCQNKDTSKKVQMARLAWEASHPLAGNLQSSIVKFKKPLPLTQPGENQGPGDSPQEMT
HDAC3 inhib: human HDAC3 inhibition | 320,000 compounds, 0.15% hits | inhibition, % at 8.3 µM | O15379 | recombinant HDAC3, fluorogenic peptide/trypsin coupled, fluorescence; in the data active means inhibition above about 26%, passing the limit was not always enough; inconclusive means no clear call, values can overlap the other calls
* = called active by the depositor; ? = inconclusive; . = no result shown; + = active, no number.

SMILES	Yeast superoxide	HIF activator	LANA-H2A inh	HDAC3 inhib
COP(=S)(OC)SCN1C(=O)c2ccccc2C1=O	108	0	23*	.
O=C(CSC1c2ccccc2-c2ccccc21)N/N=C/c1ccccc1O	88	9.9*	-5	2
Nc1ccc2ccc3cccc[n+]3c2c1	93	1	36*	-2
Cc1nc2ccccc2c(=O)n1/N=C/c1cc(Br)cc(Br)c1O	90	181*	-2	-10
Cc1cc(C(=O)N2CCC3(CC2)OCCO3)cs1	86	0	1	-1
Nc1cc(N2CCNCC2)c([N+](=O)[O-])cc1Cl	98	0	5	5
CC(C(=O)c1c[nH]c2ccccc12)N1CCSCC1 (stereo not drawn)	100	1	23*	-5
CC(C(=O)c1c[nH]c2ccccc12)N1CCOCC1 (stereo not drawn)	111	1	0	1
CCN(C(=O)COC(=O)c1cc(C)n(C2CC2)c1C)c1ccccc1	111	.	-1	3
CCN(CC)CCNCc1nc2ccccc2c(=O)n1-c1ccc(F)cc1	101	60*	-1	-3
O=[N+]([O-])c1ccc(Cl)c(Cl)c1Cl	83	.	24*	-1
C[n+]1c(-c2ccccc2)c2cc(N)ccc2c2ccc(N)cc21	102	1	13	15
Nc1ccc2nonc2c1[N+](=O)[O-]	117	-1	29*	1
Cc1cc(Cl)ccc1OCCCC(=O)NCc1cccs1	86	0	-5	2
O=[N+]([O-])NC1=NCN(Cc2ccco2)CN1Cc1ccco1	99	0	1	3
COc1cc(OC)c(C=O)c(OC(=O)N(C)C)c1	77	-1	4	2
O=c1c(C=NCc2cccs2)c(O)n(C2CCCCC2)c(=O)n1C1CCCCC1	106	-1	0	-1
COC1C(OC(=O)c2ccc(C)[nH]2)C(O)C(Oc2ccc3c(O)c(NC(=O)c4ccc(O)c(CC=C(C)C)c4)c(=O)oc3c2Cl)OC1(C)C (stereo not drawn)	88	.	0	18
CCOc1ccc(CC2(CCc3ccncc3)C(=O)NC(=O)NC2=O)cc1	110	0	3	-5
CC(C)Oc1cccc(NC(=O)c2cccn(Cc3ccc4c(c3)OC(F)(F)O4)c2=O)c1	96	1	0	34*
Cc1cc(OCC(=O)NCc2ccncc2)c2c3c(c(=O)oc2c1)CCC3	104	1	16*	-6
N=C(N)c1c(O)n(C2CCCCC2)c(=O)n(C2CCCCC2)c1=O	118	.	0	28*
COc1ccccc1OCC#CCN1CCCC(C)C1 (stereo not drawn)	105	0	-7	3
O=P1(NCc2ccco2)COc2ccccc2OC1	107	0	-2	5
CCN1CC2([N+](=O)[O-])CC=C(Cl)C([N+](=O)[O-])(C1)C2 (stereo not drawn)	86	0	0	-5
SMILES	Yeast superoxide	HIF activator	LANA-H2A inh	HDAC3 inhib
Cc1cc(C(=O)OCC(=O)Nc2ccc(F)cc2F)c(C)n1C1CC1	107	.	146*	-2
Cc1ccc(-n2c(CNCc3ccc(F)cc3)nc3ccccc3c2=O)cc1	98	0	-3	-2
O=C(Nc1cccc(C(F)(F)F)c1)c1cccn(Cc2ccc3c(c2)OC(F)(F)O3)c1=O	119	0	4	-1
C=CC(=O)NCNC(=O)C=C	108	.	10*	2
CCOP(=S)(OCC)Oc1nc(Cl)c(Cl)cc1Cl	118	.	+	-6
COc1ccc(C(C)=O)cc1Cc1c(O)[nH]c(=S)[nH]c1=O	95	1	2	?
Cc1nc2ccccc2c(=O)n1-c1ccc(Br)cn1	107	0	-1	10
CC(N)C(=O)OC(C)(C)Cc1ccc(Cl)cc1 (stereo not drawn)	96	.	-13	1
COc1ccc(NC(=O)c2cc([N+](=O)[O-])ccc2N2CCNCC2)cc1	95	0	-1	5
Cc1ccccc1N	89	.	-1	5
O=C(CCN1CCCCC1)Nc1ccc(Br)cc1C(=O)c1ccccc1	99	3	19*	0
Cc1ccc(N)c(C)c1	116	.	37*	1
COc1cccc(/C=C2\N=C(c3cncc(Br)c3)OC2=O)c1	88	0	3	3
Cc1ccc(-n2c(O)c(C=NCCCn3ccnc3)c(=O)[nH]c2=O)cc1	105	-1	13*	-6
CC(=O)CCC(C)=O	95	.	+	2
Nc1c(Br)cc([N+](=O)[O-])cc1[N+](=O)[O-]	145	.	26*	-1
COC(=O)C1=Nc2ccccc2/C1=C\c1c(O)n(-c2cc(OC)ccc2OC)c(=O)[nH]c1=O	93	548*	-5	5
Cc1cccc(-n2c(O)c(/C=C3/C(c4ccccc4)=Nc4ccccc43)c(=O)[nH]c2=O)c1	97	2	86*	-2
CCOC(=O)C1CCN(/C=C2/C(=O)NC(=O)N(c3cccc(C)c3C)C2=O)CC1	107	0	-5	-7
Cc1cc(OCCCC(=O)NCc2cccs2)ccc1Cl	88	0	23*	6
CCC/C=N/O	83	.	32*	3
CC[C@@H]1C=CC=CC[C@H](C)[C@@H](O)[C@@H](C)C(=O)[C@H](C)[C@@H](O)[C@H](C)C(=O)[C@H](C)[C@@H](O)[C@H](C)C=CC(=O)O[C@H]2[C@@H](C)[C@@H](CC1)O[C@@]1(CC[C@@H](C)[C@@H](C[C@H](C)O)O1)[C@@H]2C	85	1	-2	50*
C=C(C)[C@@]12OC3(c4ccccc4)O[C@@H]1C1[C@@H]4O[C@]4(CO)[C@@H](O)[C@]4(O)C(=O)C(C)=C[C@H]4[C@@]1(O3)[C@H](C)[C@H]2OC(=O)/C=C/C=C/c1ccccc1 (stereo partly drawn)	103	2	-3	12
Cn1c(NN=O)nc2ccccc21	106	66*	1	7
Cc1c(Br)c(=O)oc2cc(OCC(=O)N3C[C@H]4C[C@@H](C3)c3cccc(=O)n3C4)ccc12	98	0	-1	-11
SMILES	Yeast superoxide	HIF activator	LANA-H2A inh	HDAC3 inhib
COc1ccc(-n2c(O)c(C=NCCCn3ccnc3)c(=O)[nH]c2=O)cc1	98	-1	2	1
CCCN1CCC[C@H](c2cccc(O)c2)C1	117	.	-8	-3
CCOC(=O)C1SC2(C(F)(F)F)CC1(O)c1c(C)cc(C)nc1O2 (stereo not drawn)	90	0	2	44*
Fc1ccc(C(OCCN2CCCC2)c2ccc(Br)cc2)cc1 (stereo not drawn)	100	-1	13*	4
Cc1cc(C)c(C(=O)N2CCC3(CC2)OCCO3)c(C)c1	114	-4	28*	11
Cc1ccccc1N1C(=O)/C(=C/c2ccco2)C(=O)NC1=S	98	0	26*	1
CCC(C(=O)N1C[C@H]2C[C@@H](C1)c1cccc(=O)n1C2)c1ccccc1 (stereo partly drawn)	102	0	-3	-2
CC[N+](CC)(CC#CCO)CC#Cc1ccccc1	85	-1	-1	-4
CCOP(=O)(OCC)C1(C(=O)O)CCCC1	81	0	2	-7
O=C(c1cc(Br)ccc1Cl)N1CCC2(CC1)OCCO2	90	421*	3	-1
